Screening data: PubChem BioAssay, National Center for Advancing Translational Sciences (NCATS)
AMA1 RON2 block: inhibitors of Plasmodium falciparum AMA1-RON2 interaction. AID 720542. hit rate 0.2% among 360,000. Potency, µM (top dose mostly 58.2 µM), inactives show at the highest dose activity change, negative = inhibition, hits mostly inhibitors. AlphaScreen AMA1-biotinylated RON2 peptide binding;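 note: 0% = vehicle wells and -100% = peptide control; nearly all actives have a fitted effect of over 45% in size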
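AMA1 (3D7) with his tag at 25 nM final met compounds first, then biotinylated RON2 peptide at 25 nM; detection used donor plus acceptor beads, 10 µg/mL apiece, read by AlphaScreen after 30 min at room temperature.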
AmpC inh detg: inhibitors of E. coli AmpC beta-lactamase with detergent | AmpC hydrolysis of nitrocefin, absorbance 480 nm, 0.01% Triton | Potency, µM (series often up to 114 µM), for the others: top-dose activity change, negative = inhibition, actives largely listed as inhibitors | P00811 | hit rate 0.041% among 370,000;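 note: 0% = no-compound wells and -100% = no-enzyme wells; nearly all actives have a fitted effect of over 25% in size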
Target sequence (P00811 whole entry, looked up): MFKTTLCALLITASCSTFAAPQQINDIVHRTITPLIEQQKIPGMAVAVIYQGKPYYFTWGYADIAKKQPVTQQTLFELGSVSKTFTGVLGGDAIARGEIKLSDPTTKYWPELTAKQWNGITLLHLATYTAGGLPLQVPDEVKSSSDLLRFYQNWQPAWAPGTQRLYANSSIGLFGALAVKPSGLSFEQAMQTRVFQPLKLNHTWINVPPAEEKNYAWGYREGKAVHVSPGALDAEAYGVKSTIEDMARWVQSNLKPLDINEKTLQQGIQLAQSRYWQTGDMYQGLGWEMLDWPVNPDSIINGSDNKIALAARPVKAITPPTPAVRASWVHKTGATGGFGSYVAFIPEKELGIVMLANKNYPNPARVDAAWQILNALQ
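AmpC (5.3 nM in the dispensed reagent) in 20 mM phosphate pH 7.0 with 0.01% (detergent screen) or 0.0001% Triton X-100 was preincubated with compounds for 15 min at room temperature. Nitrocefin was then added from an 800 uM solution, and hydrolysis was followed at 480 nm.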
SARS PLP yeast: blocks SARS-CoV papain-like protease in a yeast assay; S. cerevisiae expressing SARS-CoV PLpro, growth rescue; Potency, µM (doses to about 32.9 µM), without a hit: at the highest dose activity, positive = growth rescue, usual class: activators; hit rate 0.19% among 330,000; AID 485353; calls by dose curve; note: 0% is about no effect; nearly all actives have a fitted effect of over 55% in size
AmpC no deterg: AmpC beta-lactamase inhibition without detergent | P00811 | AmpC nitrocefin hydrolysis, absorbance 480 nm, 0.0001% Triton | Potency, µM (series often up to 57.1 µM), without a hit: top-dose activity change, negative = inhibition, usual class: inhibitors | hit rate 0.52% among 330,000;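 note: plate controls were no compound for no effect and no enzyme for full effect; nearly all actives have a fitted effect of over 20% in size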
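20 mM phosphate pH 7.0 + 0.01% (detergent screen) or 0.0001% Triton X-100; 5.3 nM AmpC reagent; cpd preinc 15 min RT; nitrocefin (800 uM stock) to start; A480 q20 s × 4 min; Activity was normalised to no-enzyme and no-compound control wells.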
VACV Venus inh: vaccinia inhibition (Venus reporter); Vaccinia virus Venus reporter expression, fluorescence; Potency, µM (titrated, usually from 36.5 µM), for the others: at the highest dose activity change, negative = inhibition, hits mostly inhibitors; hit rate 0.46% among 330,000; AID 720580; calls by dose curve; tested in A549 cells; note: % is set by controls: 0 for no effect and ±100 for the full control effect; nearly all actives have a fitted effect of over 30% in size
VACV mCherry inh: vaccinia inhibition (mCherry reporter); Vaccinia virus mCherry reporter infection, fluorescence; Potency, µM (titrated, usually from 36.5 µM), without a hit: at the top dose activity change, negative = inhibition, usual class: inhibitors; hit rate 0.63% among 310,000; calls by dose curve; tested in A549 cells; note: % is set by controls: 0 for no effect and ±100 for the full control effect; nearly all actives have a fitted effect of over 35% in size
The depositor's hits bear a star; i = inactive; ? = inconclusive; nt = no result shown; ! = a repeat was not active; [ ] = remark or other dose. An excerpt weighted towards active compounds, which were near 1.4% of everything screened. Unless noted, calls come from the whole dose curve; as a rule, active = well fitted curve in the direction sought with a large enough effect; inconclusive = small, poorly fitted or top-dose-only effect, or another doubt; inactive = no such curve, though single readings can be large; an effect the other way counts as inactive or inconclusive. Potency is the fitted concentration of half-maximal effect.

SMILES | AMA1 RON2 block | AmpC inh detg | SARS PLP yeast | AmpC no deterg | VACV Venus inh | VACV mCherry inh
COc1ccc(C2C(C(N)=O)=C(C)Nc3nc(SCc4ccccc4Cl)nn32)cc1OC (stereo not drawn) | nt | 2% | nt | nt | -10% | -10%
O=C(c1cccs1)N(Cc1nc2sc3c(c2c(=O)[nH]1)CCCC3)C1CCCC1 | 0% | 12% | nt | nt | -17% | 13µM*
CCN(CC)CCCN(Cc1cc2cc3c(cc2[nH]c1=O)OCO3)C(=O)Nc1ccccc1OC | -10% | -1% | -1% | 0.4µM* | -20% | -5%
O=C(NCc1ccc(Cl)cc1)C1CCCN(c2ncnc3onc(-c4ccc(F)cc4)c23)C1 (stereo not drawn) | nt | 1% | nt | nt | -15% | -14%
CC(=O)c1cccc(NC(=O)c2cc3c(s2)-c2c(C)cccc2OC3)c1 | nt | -3% | nt | nt | 20µM* | 11µM*
CNC(=S)N/N=C/c1ccc(-c2ccc(Cl)c([N+](=O)[O-])c2)o1 | 54% | -7% | -1% | -24% | -4% | -18%
O=C(Nc1cccc(S(=O)(=O)C(F)F)c1)c1ccc(S(=O)(=O)N2CCCCC2)cc1 | -26% | ? | -1% | -26% | ? | ?
CCCNC(=O)COC(=O)c1ccccc1C(=O)c1ccc(Cl)c([N+](=O)[O-])c1 | 13% | ? | 2% | 9% | 14µM* | ?
Cc1ccc(N(CC(=O)N/N=C/c2cccc(Br)c2)S(C)(=O)=O)cc1 | 7%[11.6 µM] | -12% | -7% | 14µM* | -11% | -2%
O=C(CSc1ccc(-c2cccnc2)nn1)c1ccc([N+](=O)[O-])cc1 | 58% | 3% | -5% | -30% | -8% | -9%
CCOC(=O)N1CCN(S(=O)(=O)c2ccc(C(=O)NNc3nc4c(C)cc(C)cc4s3)cc2)CC1 | 83% | ? | ? | 34% | ? | 10µM*
O=C(CN1CCCCC1)Nc1cccc(-n2cnnn2)c1 | -1% | 1% | 0% | 0.14µM* | nt | nt
COc1ccc(-n2sc3c(c2=S)-c2cc(OC)ccc2NC3(C)C)cc1 | 22µM* | -2% | -1% | -31% | ? | ?
Cc1ccc2nc(/C(C#N)=C\c3ccc(Oc4ccc([N+](=O)[O-])cn4)cc3)[nH]c2c1 | 24% | -6% | -2% | 28µM* | -20% | i
CNc1cc(C(=O)O)nc2ccccc12 | nt | nt | nt | nt | -10% | 36%
Cc1ccc(CN2C(=O)C(CC(C)C)Nc3ncnc(N4CCN(c5ccccn5)CC4)c32)cc1 (stereo not drawn) | 0% | -10% | 3% | 38% | ? | 28µM*
COC(=O)[C@H](C)N(Cc1ccc(Cl)c(Cl)c1)S(=O)(=O)CCN1CCN(c2ccccc2)CC1 | 11% | nt | -5% | 70% | ? | 14µM*
COc1ccccc1C1CN(Cc2cccc(O)c2)Cc2ccccc2O1 (stereo not drawn) | nt | nt | nt | nt | -24% | -26%
CCc1ccccc1NC(=O)Cn1nnc(C(=O)NCc2ccco2)c1N | nt | -2% | nt | nt | -15% | -17%
CCN1CCN(Cc2ccc(NC(=O)c3cc(NC(=O)c4cc5cccc(OC)c5o4)cc(OC)c3)cc2C(F)(F)F)CC1 | -30% | 6% | 0% | 111% | 13µM*! | ?
COc1ccc2c(c1)[C@H]1[C@H](CO2)[C@H](c2ccccc2)[C@]2(C)C(=O)Nc3cc(F)ccc3C(=O)N12 | -23% | nt | -4% | -13% | -28% | ?
Cn1c(=O)c(Oc2cc(Cl)cc(Cl)c2)nc2ccccc21 | 14% | 2% | -1% | 0.4µM* | 0% | 0%
CCOC(=O)c1c(NC(=O)C2=C(C)NC(=S)NC2c2ccc(CC)cc2)sc(C)c1C (stereo not drawn) | nt | -11% | 5% | 13µM* | nt | nt
O=[N+]([O-])c1nn(-c2ccc3c(c2)OCCO3)n(O)c1=NC1CCCCC1 | ? | -4% | 3% | -39% | -22% | -18%
COc1ccc2c(c1)-c1c(sn(-c3ccc(OC)c(OC)c3)c1=S)C(C)(C)N2 | ? | ? | -3% | 2% | -28% | -4%
SMILES | AMA1 RON2 block | AmpC inh detg | SARS PLP yeast | AmpC no deterg | VACV Venus inh | VACV mCherry inh
Nc1ncnc2c(C3OC(CO)C(O)C3O)scc12 (stereo not drawn) | 6% | nt | nt | nt | 0.35µM* | ?
CN(C)S(=O)(=O)c1cccc(-n2sc3ccccc3c2=O)c1 | 8% | -2% | -6% | 35µM* | -20% | -1%
C[N+]1(CC(=O)c2ccc(Cl)c(Cl)c2)CCOCC1 | nt | nt | nt | nt | -18% | i
NC(=O)N/N=C1\CCS(=O)(=O)c2ccc(F)cc21 | -6% | -5% | 2% | -6% | -6% | -11%
CN(C)c1ccc(C2=Cc3ccccc3C2)cc1 | nt | nt | nt | nt | -6% | -3%
CCOC(=O)c1oc2ccccc2c1NC(=O)c1cccc(OC)c1 | 15% | 2% | -13% | -4% | nt | nt
CN1C/C(=C\c2ccc(N3CCOCC3)cc2)C(=O)/C(=C/c2ccc(N3CCOCC3)cc2)C1 | -5% | -13% | 10µM* | 70% | 0% | ?
CNS(=O)(=O)c1ccc2nc(NC(=O)/C=C/c3ccco3)sc2c1 | -5% | 6% | -6% | -20% | ? | 6.3µM*
Cc1ccc(S(=O)(=O)N(C)c2ccc(OCC(=O)Nc3nc(-c4ccccc4)cs3)cc2)cc1 | 9% | -9% | 6% | 2µM* | -14% | -20%
COc1cccc(NC(=O)Nc2nnc(CC(=O)NCc3ccccc3)s2)c1 | -4% | -6% | 0% | 25µM* | nt | nt
Cc1cc(-c2ccnc(-n3ncc(C(=O)NCc4cccnc4)c3C3CC3)n2)c(C)s1 | nt | nt | nt | nt | 6% | -12%
CC1(C)CC(=O)C2=C(C1)OC(N)=C(C#N)C2Cc1ccccc1 (stereo not drawn) | 2% | -3% | -4% | 0.32µM* | nt | nt
COC(=O)c1ccc(/C=N/Nc2nc(-c3ccc(C)cc3)cs2)cc1 | -3%[2.32 µM] | -13% | 29% | -21% | ? | 13µM*
CCOc1ccc(NC(=O)Cc2coc3ccc(C)cc23)cc1 | nt | 12% | nt | nt | -13% | -22%
COCCNC(=O)c1cccc(Nc2nc3ccccc3n3nnnc23)c1 | nt | -3% | nt | nt | -17% | -19%
CCCCCCCCCCCCC/C=C/[C@@H](O)[C@H](CO)NCCCCCCCC | nt | nt | nt | nt | -12%[3.33 µM] | -12%[3.33 µM]
CC(C)Oc1ccc(C(=O)NCC2Cc3cc(F)cc(-c4cnccn4)c3O2)cc1 (stereo not drawn) | nt | nt | nt | nt | 7% | -6%
O=c1[nH]c(=O)n([C@H]2C[C@@H](O)[C@@H](CO)O2)cc1F | nt | nt | nt | nt | 14µM* | 3.5µM*
